Assay results from PubChem BioAssay (NCATS).
Results filed as inconclusive are left out. The source made the active and inactive calls. Calls follow the shape of the dose curve; as a rule, active = well fitted inhibition curve with a large enough effect; inconclusive = small, poorly fitted or top-dose-only effect; inactive = flat fitted curve, though single readings scatter.

How the values were obtained:
[1] = Drug repurposing screens with cells derived from glioblastoma tumor samples (AID 1345199); conditions: GBM patient neurospheres viability, ATP luminescence, 48 h; also: nearly all actives have a fitted effect of over 40% in size
Procedure, shortened: (§1)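 Primary testing used CD133+ neurospheres from four GBM patients, seven concentrations, 48 h exposure and ATP-based viability; confirmation added three slower-growing patient lines.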

astro = control astrocytes; assay: as above; conditions: viability, ATP luminescence, 48 h; series mostly up to 45.9 µM
Procedure, shortened: as §1

[2] = at 45.9 µM (top of the series), tumour line B
[3] = at 45.9 µM (top of the series), tumour line D
[4] = at 46.1 µM (top of the series), tumour line C
% is scaled to controls: 0 for no effect and ±100 for the full control effect.

Cc1cccc(Nc2ncccc2C(=O)O)c1C
inactive: activity, negative = cell killing [1, 2] -17.7% | activity, negative = cell killing [1, 3] -8.87% | activity, negative = cell killing [1, 4] -27.1% | Potency (astro)

COc1ccc(/C=C/C(=O)O)cc1
inactive: activity, negative = cell killing [1, 2] 6.24% | activity, negative = cell killing [1, 3] -5.33% | activity, negative = cell killing [1, 4] 9.31% | Potency (astro)

CN(Cc1ccccc1)Cc1ccccc1
inactive: activity, negative = cell killing [1, 2] -11.4% | activity, negative = cell killing [1, 3] 6.3% | activity, negative = cell killing [1, 4] -21.1% | Potency (astro)
